Coupling enz = coupling enzyme interference in Giardia aldolase counter-screen; AID 2472; coupling enzyme system counterscreen, AmpLite Red fluorescence; activity change, negative = inhibition, % at 58.2 µM, hits read low; 290,000 compounds, 0.67% hits; in the data active = activity change below about -30%
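Final compound at 57.5 uM, incubated 10 min at RT with coupling enzyme reagent (glyceraldehyde-3-phosphate), then 20 min with substrate and AmpLite Red detection. Fluorescence read at 525/598 nm; tests interference with the coupling assay, not aldolase inhibition.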
Sfp PPTase inh = blocks B. subtilis Sfp PPTase activity | Q9F4F7 | Biochemical Sfp PPTase activity, qHTS | Potency, µM, for inactives: largest response in the series, negative = inhibition, usual class: inhibitors | 310,000 compounds, 3.5% hits;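 also: the enzyme is Sfp with the accession as filed and its product quenches rhodamine fluorescence; potency is read from the fitted curve at half-maximal effect; 0% = enzyme reaction without inhibitor and -100% = no enzyme wells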
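Fluorescence-quenching assay with 15 nM Sfp, 5 uM rhodamine-CoA and 12.5 uM BHQ-2-labelled ybbR peptide in pH 7.6 Hepes/MgCl2 buffer. Enzyme was pre-incubated with compound for 15 min at room temperature. Rate was taken from the 30-min fluorescence change (525/598 nm).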
Giardia killer = kills Giardia lamblia. activity change, % at 7.66 µM, hits read low. 340,000 compounds, 0.15% hits. Giardia lamblia trophozoite viability; in the data active = activity change below about -80%; inconclusive = between about -30% and that limit;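 also: parasites exposed to compound for two days anaerobically before the ATP read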
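Compounds were tested on trophozoites seeded at 100 cells/well and held 48 hrs at 37 deg C anaerobically. An ATP-based luminescent kit measured the remaining live cells.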
ELG1 repair inh = blocks ELG1-dependent DNA repair in HEK293T cells. AID 504467. HEK293T ELG1-luciferase reporter, luminescence, 16 h; DNA damage induced by 5-fluorouridine. 330,000 compounds, 2.3% hits. Potency, µM (titrated, usually from 46.1 µM), for the others: top-dose activity change, negative = inhibition, actives largely listed as inhibitors; also: potency is read from the fitted curve at half-maximal effect; nearly all actives have a fitted effect of over 55% in size
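Quantitative HTS, concentration-response format. 2,000 cells/well co-treated with 5-fluorouridine and compound, 16 hr in 5% CO2 at 37 °C; ONE-Glo luminescence read after 30 min.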
An asterisk follows results filed as active; ? = inconclusive; nt = not tested or not shown; ! = not confirmed by another sample. A selection: hits, their analogues and other compounds. The true share with any hit is near 5.5%. Unless noted, calls follow the shape of the dose curve; as a rule, active = well fitted curve in the direction sought with a large enough effect; inconclusive = small, poorly fitted or top-dose-only effect, or another doubt; inactive = no such curve, though single readings can be large; an effect the other way counts as inactive or inconclusive. Unless noted, % is scaled to controls: 0 for no effect and ±100 for the full control effect.

SMILES	Coupling enz	Sfp PPTase inh	Giardia killer	ELG1 repair inh
CCOC(=O)N1CCN(C(=O)c2ccc3c(c2)sc2nc(-c4ccc(OC)cc4)cn23)CC1	1	0%	13	?
COc1ccc(OC)c2c(=S)c3ccccc3[nH]c12	-6	56µM*	nt	nt
CC(C)/C=N/Nc1nc(-c2ccc(Br)cc2)cs1	-6	79µM*	-11	?
COc1ccc2[nH]c(=O)c(CN(CC3CCCO3)C(=S)Nc3ccccc3)cc2c1 (configuration not stated)	-3	17%	2	-2%
CCOC(=O)c1c(/N=C/c2ccccc2O)sc2c1CCC2	-1	-14%	13	1%
COCCn1c(SCC(=O)c2c(-c3ccccc3)n(C)c3ccccc23)nnc1-c1ccncc1	3	-3%	51	?
CC(C)C[C@@H](CC(=O)N[C@@H](CCC(=O)O)CC(=O)O)NC(=O)[C@@H]1CCCC[C@H]1NC(=O)C[C@@H](NC(=O)C[C@H](Cc1ccccc1)NC(=O)[C@@H]1CCCC[C@H]1N)C(C)C	1	5%	nt	nt
COc1ccc(-c2[nH]ncc2/C=C(/C#N)C(=O)NC2CCCCCC2)cc1	-1	3%	4	18µM*
COC(=O)N/N=C/c1c[nH]c2ccccc12	0	10%	-2	0%
CC(/C=N/N1CCN(c2ccc(C)cc2)CC1)=C\c1ccccc1	1	14%	-6	15%
Cc1noc(C)c1C(=O)N1CCC[C@@]2(CCN(C(=O)Nc3cccc(C#N)c3)C2)C1	-2	16%	nt	nt
Cc1ccccc1-c1nccc(NCc2cccs2)n1	-21	89µM*	nt	nt
Cc1ccccc1OCc1nnc(SCC(=O)Nc2ccc3c(c2)oc2ccccc23)n1C	6	12%	-8	0%
Cc1cccc(NC(=O)CS(=O)(=O)c2cn(CC(=O)N3CCOCC3)c3ccccc23)c1	5	16%	13	5%
CNC(=S)N(Cc1ccco1)Cc1cc2cc3c(cc2[nH]c1=O)OCCO3	-7	28µM*	9	11%
O=C(Nc1cccc2ccccc12)NC1CCCCC1	2	6%	10	5%
CC(=O)OC1CCC2(C)C3CC(=O)C4(C)C(CC5OC6(CCC(C)CO6)C(C)C54)C3CC[C@H]2C1 (some centres not stated)	0	7%	nt	nt
CCOC(=O)CN1C(=O)N(CC(=O)OCC)C(c2ccccc2)(c2ccccc2)C1=O	-7	12%	-25	3%
COc1cc(/C=C2\CCC/C(=C\c3ccc(O)c(OC)c3)C2=O)ccc1O	5	-7%	0	?
CCOc1cccc2sc(N(CCCN(C)C)C(=O)c3ccc(S(=O)(=O)N(CC)Cc4ccccc4)cc3)nc12	0	50µM*	2	6%
c1ccc(-c2nc(NCC3CCCO3)c3ccccc3n2)nc1 (configuration not stated)	5	?	4	18µM*
CC(=O)Oc1ccc(N2C(=O)C3C4C=CC(O4)C3C2=O)cc1 (configuration not stated)	4	35µM*	3	0%
CN(CC(=O)Nc1cccc(S(=O)(=O)N2CCCC2)c1)CC(=O)Nc1ccc(F)c(F)c1F	nt	nt	-8	nt
O=C(Cn1ncc(Cl)c(Cl)c1=O)NCC1CCCCC1	3	10%	-9	18µM*
Cc1cc(C)cc(OCC(=O)Nc2nc(-c3cccnc3)cs2)c1	0	45µM*	-7	?
SMILES	Coupling enz	Sfp PPTase inh	Giardia killer	ELG1 repair inh
O=S(=O)(Nc1cc(Sc2cccc3cccnc23)c(O)c2ccccc12)c1ccc(F)cc1	-53*	10µM*	-98*	9.2µM*
O=c1c2c3c(sc2nc2n1CCCCC2)CCCCC3	-3	-11%	nt	?
CN(Cc1ccco1)c1nc(-c2cccc(C#N)c2)nc2ccccc12	0	-27%	nt	nt
CCN1C(=O)/C(=C/C=C2/Sc3ccc4ccccc4c3N2CCO)SC1=S	-2	50µM*	-4	-6%
Nc1c(C(=O)Nc2ccccc2Cl)nnn1-c1ccc2c(c1)OCCO2	5	5%	0	?
COCC(C)N=C1NN=C(c2ccc(NC(C)=O)cc2)CS1 (configuration not stated)	3	40µM*	5	?
O=C(/C=C/c1ccccc1Cl)NCCCn1ccnc1	5	6%	6	-4%
COC(=O)c1sccc1NC(=O)CSc1nnnn1-c1ccccc1C	1	-11%	-6	18µM*
C/C(=N\NC(=O)c1ccn(C)n1)c1ccc(NC(=O)C2CCC2)cc1	nt	15%	-1	14%
CC1CN(S(=O)(=O)c2ccc(C(=O)Nc3nnc(-c4ccco4)o3)cc2)CC(C)O1 (configuration not stated)	2	19%	12	18µM*
Cc1ccc(NC(=O)c2cc3c(s2)CCC3)cc1S(=O)(=O)N1CCOCC1	0	4%	23	23µM*
C[C@@H]1COC(=O)[C@@H](CC(=O)OC(C)(C)C)C/C=C\C[C@@H](CC(=O)N[C@H](CO)Cc2ccccc2)C(=O)N1	nt	nt	9	-1%
N#Cc1ccc(NC(=O)CNc2cc(S(=O)(=O)N3CCOCC3)ccc2NCC2CCCO2)cc1 (configuration not stated)	-2	-7%	2	8.2µM*
COc1cccc(Oc2ccc(C(F)(F)F)cc2NC(=O)CN2C(=O)NC3(CCCC3)C2=O)c1	nt	nt	10	0%
CN1CC=C2C(C#N)=C(N)C(C#N)(C#N)[C@H](c3ccoc3)[C@H]2C1	-31*	0%	2	0%
CCC(C)NC(=O)CSc1ccc(S(=O)(=O)N(C)C2CCCCC2)cn1 (configuration not stated)	nt	nt	9	?
O=C(Nc1ccc(S(=O)(=O)N2CCCC2)cc1)c1cc(F)c(F)cc1Cl	nt	3%	0	15µM*
COc1ccc(Cc2n[nH]c(=S)n2C)cc1Br	-29	?	-3	-9%
CC[C@H](C)[C@H](NC(=O)[C@H](Cc1ccccc1)NC(=O)[C@H](CCC(=O)O)NC(=O)[C@H](CCCCN)NC(=O)[C@H](C)NC(=O)[C@H](C)NC(=O)[C@H](CCC(N)=O)NC(=O)CNC(=O)[C@H](CCC(=O)O)NC(=O)[C@H](CC(C)C)NC(=O)[C@H](Cc1ccc(O)cc1)NC(=O)[C@H](CO)NC(=O)[C@H](CO)NC(=O)[C@@H](NC(=O)[C@H](CC(=O)O)NC(=O)[C@H](CO)NC(=O)[C@@H](NC(=O)[C@H](Cc1ccccc1)NC(=O)[C@@H](NC(=O)CNC(=O)[C@H](CCC(=O)O)NC(=O)[C@H](C)NC(=O)[C@@H](N)Cc1cnc[nH]1)[C@@H](C)O)[C@@H](C)O)C(C)C)C(=O)N[C@@H](C)C(=O)N[C@@H](Cc1c[nH]c2ccccc12)C(=O)N[C@@H](CC(C)C)C(=O)N[C@H](C(=O)N[C@@H](CCCCN)C(N)=O)C(C)C	1	3%	nt	nt
O=c1c2ccccc2nc2n1CC/C2=C/N1CCN(c2cccc(C(F)(F)F)c2)CC1	-25	32µM*	10	-4%
Cc1ccc2c(c1)sc[n+]2Cc1ccccc1	-6	25µM*	-2	?
Cc1c(C(=O)Oc2ccc(-c3cnc4ccccc4n3)cc2)cccc1[N+](=O)[O-]	4	50µM*	7	?
Nc1ccc2nn(-c3ccccc3)nc2c1	-5	-17%	-17	?
CCN1CCc2c(sc(NC(=S)NC(=O)c3ccccc3)c2C#N)C1	-4	56µM*	33	2%
CCN1CCC(O)(/C=C/c2ccc(C(C)C)cc2)C(C(=O)/C=C/c2ccc(C(C)C)cc2)C1 (configuration not stated)	nt	nt	-11	nt

Screening data as filed in PubChem.
